# Measured values: PubChem BioAssay
# Calls of active or inactive are those of the source.
# Legend:
# [1] = anti-His antibody binders, primary screen, artefact control for SMM control protein annotation, biochemical, small-molecule microarray, 635 nm fluorescence (AID 1128); settings: anti-His Alexa647 antibody binding, higher = more signal;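 note: score merges feature fluorescence with signal-to-noise for each printed compound spot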
# [2] = tested on: Human papillomavirus type 1a E7 protein (residues 1-88); experiment: HPV1a E7 small-molecule binders, primary screen, biochemical, small-molecule microarray, residues 1-88, 635 nm (AID 1129); settings: small-molecule microarray binding, fluorescence 635 nm; higher = more signal
# [3] = biological target: Focal adhesion kinase 1 (Homo sapiens) (UniProt Q05397); experiment: small-molecule microarray binders of FAK, primary screen, biochemical, 635/667 nm fluorescence, BSA, DTT (AID 1130); settings: PTK2 binding, 635 nm fluorescence, higher = more signal;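 note: composite of spot emission at 667 nm and signal to noise over triplicate slides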
# Sequence of Focal adhesion kinase 1 (Homo sapiens) (Q05397 whole entry, looked up): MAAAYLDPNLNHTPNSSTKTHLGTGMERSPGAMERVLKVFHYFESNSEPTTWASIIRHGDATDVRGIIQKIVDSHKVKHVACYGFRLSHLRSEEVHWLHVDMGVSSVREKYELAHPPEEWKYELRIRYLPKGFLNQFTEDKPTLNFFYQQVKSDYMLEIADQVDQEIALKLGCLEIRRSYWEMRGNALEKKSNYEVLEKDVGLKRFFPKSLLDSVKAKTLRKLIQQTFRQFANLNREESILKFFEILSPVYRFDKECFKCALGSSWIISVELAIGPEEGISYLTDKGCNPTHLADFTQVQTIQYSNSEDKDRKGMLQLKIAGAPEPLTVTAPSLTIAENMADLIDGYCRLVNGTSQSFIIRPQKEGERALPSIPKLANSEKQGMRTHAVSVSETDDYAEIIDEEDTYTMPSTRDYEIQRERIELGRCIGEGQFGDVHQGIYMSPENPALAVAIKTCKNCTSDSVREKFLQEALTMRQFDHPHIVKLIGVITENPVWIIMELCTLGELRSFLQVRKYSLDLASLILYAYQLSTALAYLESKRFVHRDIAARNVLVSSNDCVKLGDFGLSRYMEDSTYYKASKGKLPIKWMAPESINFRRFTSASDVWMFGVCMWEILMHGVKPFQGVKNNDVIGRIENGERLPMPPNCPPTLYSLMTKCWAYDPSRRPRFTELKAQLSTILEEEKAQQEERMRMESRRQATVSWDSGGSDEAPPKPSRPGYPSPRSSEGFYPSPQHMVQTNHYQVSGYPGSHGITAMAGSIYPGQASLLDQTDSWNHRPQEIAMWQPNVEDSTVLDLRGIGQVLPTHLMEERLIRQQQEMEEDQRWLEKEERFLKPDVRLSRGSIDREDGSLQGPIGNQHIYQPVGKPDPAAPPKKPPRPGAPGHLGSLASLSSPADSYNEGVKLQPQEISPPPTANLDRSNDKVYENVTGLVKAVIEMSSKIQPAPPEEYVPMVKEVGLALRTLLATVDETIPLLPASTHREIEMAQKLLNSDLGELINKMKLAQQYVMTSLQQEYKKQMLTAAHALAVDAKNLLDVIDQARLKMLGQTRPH
# [4] = tested on: Fibrinogen (Alexa647-labelled); experiment: fibrinogen binders on compound microarrays, profiling panel, artefact control for SMM control-protein annotation, biochemical, small-molecule microarray, 635/667 nm fluorescence (AID 1131); settings: fibrinogen-A647 binding fluorescence, higher = more signal;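 note: z-score merges 667 nm fluorescence with per-spot signal-to-noise over triplicate slides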
# [5] = biological target: Follistatin (Homo sapiens) (UniProt P19883); experiment: follistatin binders on small-molecule microarrays, primary screen, biochemical, small-molecule microarray, 635/667 nm fluorescence (AID 1132); settings: FST binding, 635 nm fluorescence, higher = more signal
# Sequence of Follistatin (Homo sapiens) (P19883 whole entry, looked up): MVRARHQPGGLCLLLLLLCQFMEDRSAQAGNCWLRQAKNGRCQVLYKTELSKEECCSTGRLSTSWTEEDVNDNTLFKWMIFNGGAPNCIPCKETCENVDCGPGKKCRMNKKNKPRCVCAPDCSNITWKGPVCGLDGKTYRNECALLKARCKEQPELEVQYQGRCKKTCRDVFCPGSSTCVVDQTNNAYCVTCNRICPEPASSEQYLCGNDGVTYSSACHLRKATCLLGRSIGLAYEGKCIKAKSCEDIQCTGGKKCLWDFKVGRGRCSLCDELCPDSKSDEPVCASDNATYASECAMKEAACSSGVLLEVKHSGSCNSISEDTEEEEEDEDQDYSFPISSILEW
# [6] = biological target: Fibroblast growth factor 2 (Homo sapiens) (UniProt P09038); experiment: FGF2 binders on small-molecule microarrays, primary screen, biochemical, small-molecule microarray, 635/667 nm fluorescence (AID 1133); settings: small-molecule microarray binding, FGF2, fluorescence 635/667; higher = more signal
# Sequence of Fibroblast growth factor 2 (Homo sapiens) (P09038 whole entry, looked up): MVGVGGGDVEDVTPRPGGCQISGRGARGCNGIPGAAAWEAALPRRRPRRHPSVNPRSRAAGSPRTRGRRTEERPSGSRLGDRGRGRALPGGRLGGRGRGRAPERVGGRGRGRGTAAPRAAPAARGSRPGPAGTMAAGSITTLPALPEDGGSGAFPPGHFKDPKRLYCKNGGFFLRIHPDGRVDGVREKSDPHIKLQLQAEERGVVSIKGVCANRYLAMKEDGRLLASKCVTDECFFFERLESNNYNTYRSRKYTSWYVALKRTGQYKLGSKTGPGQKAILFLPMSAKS
# [7] = mitochondrial membrane potential change in A549 cells, profiling panel, cell-based, JC-1 fluorescence, basal, 24 h, 100 nL (AID 1138); settings: higher = more signal;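 note: A549 lung adenocarcinoma cells under basal conditions with no added stimulus; test concentration not given here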
# [8] = tested on: Lefty1; experiment: Lefty1 binders on small-molecule microarrays, primary screen, biochemical, small-molecule microarray, 635/667 nm fluorescence (AID 1139); settings: small-molecule microarray binding, fluorescence 635/667; higher = more signal
# [9] = tested on: wheat germ agglutinin (Triticum aestivum), Alexa647-labelled; experiment: wheat germ agglutinin binders on compound microarrays, profiling panel, artefact control for SMM control-protein annotation, biochemical, small-molecule microarray, 635/667 nm fluorescence (AID 1140); settings: WGA-A647 binding, 635 nm fluorescence, higher = more signal;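 note: score merges 667 nm feature emission with signal to noise over triplicate slides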
# [10] = biological target: Luciferin 4-monooxygenase (Photinus pyralis) (UniProt P08659); experiment: firefly luciferase enzyme inhibitors, primary screen, biochemical, luminescence, purified enzyme, 2006 set (AID 1141); settings: SteadyGlo luminescence, 30 min, higher = more signal, called active from +8 up or from −8 down;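 note: cell-free assay with purified firefly luciferase at 100 ng per well in PBS; test concentration not given here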
# Sequence of Luciferin 4-monooxygenase (Photinus pyralis) (P08659 whole entry, looked up): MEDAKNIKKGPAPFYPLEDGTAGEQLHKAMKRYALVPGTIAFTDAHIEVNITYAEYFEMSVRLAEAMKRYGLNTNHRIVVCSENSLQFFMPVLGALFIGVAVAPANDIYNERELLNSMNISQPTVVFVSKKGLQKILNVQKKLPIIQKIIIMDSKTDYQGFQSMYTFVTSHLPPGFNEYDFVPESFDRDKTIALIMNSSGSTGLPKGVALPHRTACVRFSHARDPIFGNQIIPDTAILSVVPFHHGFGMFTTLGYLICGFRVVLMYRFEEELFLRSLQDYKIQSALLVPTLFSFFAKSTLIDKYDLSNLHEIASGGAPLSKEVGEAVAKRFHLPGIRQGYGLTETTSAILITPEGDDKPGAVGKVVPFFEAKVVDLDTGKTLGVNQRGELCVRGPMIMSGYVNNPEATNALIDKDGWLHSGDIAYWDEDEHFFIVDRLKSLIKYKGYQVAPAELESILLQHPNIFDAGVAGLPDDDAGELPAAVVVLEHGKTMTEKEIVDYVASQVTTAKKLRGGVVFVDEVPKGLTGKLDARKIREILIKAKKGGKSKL
SMILES,composite z-score [1],composite z-score [2],composite z-score [3],composite z-score [4],composite z-score [5],composite z-score [6],z-score [7],composite z-score [8],composite z-score [9],z-score [10]
CN(C)CCCN1C(=O)[C@@]2(c3ccc([N+](=O)[O-])cc3)CC(=O)N(C3CCCCC3)[C@@H]2c2ccc(CO)cc21,0.0598,-1.05,-0.042,-0.916,0.0687,0.836,-0.493,-0.262,0.12,1.2 (inactive)
CC(C)CNC(=O)[C@@]1(C)c2ccccc2C(=O)N(C(C)C)[C@H]1c1ccc(CO)cc1,-0.105,-1.79,0.175,-1.07,-0.0856,-0.379,-0.265,-0.353,-0.148,0.691 (inactive)
CN1C(=O)C2C=CC(C(O)C=Cc3ccc([N+](=O)[O-])cc3)N(N3CCCCC3)C2C1=O (stereo not given),1.25,1.2,0.518,0.966,1.4,0.544,0.39,0.393,1.28,-1.79 (inactive)
C=C(COC)C(=O)CC[C@H](OC(=O)c1cccnc1)c1ccccc1OCCO,1.12,1.16,-0.0493,0.756,1.36,1.56,-0.0406,1.47,0.18,-2.36 (inactive)
CC(C)(C)OC(=O)CC[C@@]1(C(=O)N2CCOCC2)N=C(c2ccc(OCCCO)cc2)O[C@@H]1c1ccccc1N=[N+]=[N-],3.1,1.29,0.288,1.01,1.36,1.22,1.9,0.885,0.987,-10.6 (active)
C=CCC(OC(C)=O)[C@@H]1[C@@H](N(Cc2cc3ccccc3o2)C(=O)c2ccc(C)cc2)c2cc(OCCCO)ccc2N1C(=O)c1ccc(-c2ccccc2)cc1 (stereo not given in full),-0.277,0.0357,0.13,0.122,0.714,-0.206,0.291,0.239,0.107,0.352 (inactive)
CS(=O)(=O)CCOC(=O)C1=CC(c2ccc(CO)cc2)=CC(c2cccs2)N(Cc2cccc(OC(F)(F)F)c2)C=C1C(=O)OCCS(C)(=O)=O (stereo not given),0.419,0.969,0.513,1.01,1.21,0.0903,1.91,0.836,0.929,-1.86 (inactive)
COc1ccc([Si](C)(C)[C@@H]2[C@@H](CCO)O[C@]3(C(=O)N(Cc4ccc(N5C(=O)c6cccc7cccc5c67)cc4)c4ccccc43)[C@H]2C)cc1,-0.0225,-0.797,0.138,-0.518,-1.12,-0.753,1.23,-0.536,0.397,-0.604 (inactive)
CN1C(=O)C2C(C1=O)C1C=C(c3ccc(CO)cc3)C2C(C2CC2)N1Cc1sc2ccccc2c1Cl (stereo not given),3.31,1.26,1.89,0.982,0.968,1.06,2.26,0.453,1.25,-1.75 (inactive)
C=C[C@H](OC)[C@@H](OC(=O)Nc1ccc(SC)cc1)c1ccc(OCCO)cc1,3.12,1.22,0.39,-0.332,0.236,0.453,-1.56,-0.444,0.833,-1.94 (inactive)
COC(=O)c1c2oc(c1C(=O)OC)C(=O)N[C@H](Cc1ccccc1)Cn1nncc1C1(CCCCC1)NC(=O)N[C@H](CO)CC2,0.265,0.275,0.13,-0.0472,0.373,0.1,3.5,0.553,-0.0322,-0.676 (inactive)
CCCCC(=C=CC[C@H](O)c1ccccc1OCCO)C[C@H](O)c1cc(Cl)cc(Cl)c1O,1.02,0.955,0.305,0.517,0.698,0.28,-0.343,0.249,0.0162,-1.27 (inactive)
C=C[C@H](C)[C@H](O)c1ccc(OCCO)cc1,-0.151,-1.55,0.151,-2.74,-0.74,-1.2,0.145,-0.91,-0.89,-24.9 (active)
C[N+](C)(C)CCCC[C@@H]1NC(=O)[C@@H]2C[C@H](C(=O)NCCCCCCNC(=O)CS)[C@H](c3cccc(OCCO)c3)N2C1=O,1.89,-0.208,-0.379,0.552,1.27,1.2,0.332,1.29,0.585,-1.45 (inactive)
COc1cc(CO)cc(I)c1O[C@H]1C=C(C(=O)NCCO)C[C@@H](N(CCc2cccc(F)c2)C(=O)CCC2CCCC2)[C@@H]1O,2.62,1.19,0.218,0.819,1.46,1.76,-0.172,1.49,0.524,1.38 (inactive)
O=P(NCC1(CC2(c3ccccc3)CO2)CC1)(c1ccccc1)c1ccccc1 (stereo not given),0.618,0.376,0.338,-1.05,-1.23,-1.36,1.11,-2.28,-0.0073,1.33 (inactive)
O=C1O[C@H](c2ccccc2)[C@H](c2ccccc2)N2[C@H]1[C@@H](C(=O)N1CCCCCCC1)[C@]1(C(=O)Nc3ccc(C#CC4=CCCCC4)cc31)[C@H]2c1ccc(O)cc1,3.04,1.36,5.6,0.535,1.56,1.22,-0.233,1.82,1.81,0.289 (inactive)

SMILES,composite z-score [1],composite z-score [2],composite z-score [3],composite z-score [4],composite z-score [5],composite z-score [6],z-score [7],composite z-score [8],composite z-score [9],z-score [10]
CC(C)OC(=O)C1=CCC(c2cccc(Cl)c2)O1 (stereo not given),0.872,0.291,-0.0871,0.455,-0.328,-1.59,-1.4,-1.11,0.58,2.09 (inactive)
CCOC(=O)C[C@H]1[C@H](OC(=O)c2ccc(C(=O)c3ccccc3)cc2)[C@@H](NC(=O)c2ccc3ccccc3n2)c2cc(OCCCO)ccc2N1C(=O)c1ccc2ccccc2n1,-0.0631,1.06,-0.0481,0.887,0.37,0.146,1.5,0.105,0.515,-0.857 (inactive)
CC1(C)C(=O)C(c2ccccc2)=C2CN3C(=O)N(CCc4ccccc4)C(=O)C3(Cc3ccccc3)C=C21 (stereo not given),0.323,1.14,0.369,0.119,0.552,-0.492,0.19,-0.378,1.03,0.245 (inactive)
[N-]=[N+]=NCc1ccccc1C[C@]1(C(=O)NCc2ccccc2)COC(c2ccc(OCCCO)cc2)=N1,0.519,1.16,1.11,0.948,0.101,0.661,-0.221,-0.0991,0.762,-0.169 (inactive)
COc1ccc([Si](C)(C)[C@H]2[C@H](CCO)O[C@@]3(C(=O)N(Cc4cccc(N5C(=O)c6cccc7cccc5c67)c4)c4ccccc43)[C@@H]2C)cc1,0.86,0.586,1.02,0.53,-0.16,-0.23,0.325,-0.0439,0.563,0.669 (inactive)
O=C1OCCC=C[C@H]2OC34C=CCN(c5ccc6ccccc6c5)C(=O)[C@H]3N(CCCCCCO)C(=O)[C@@H]4C12 (stereo not given in full),-0.365,-0.992,-0.0504,-0.771,-0.761,-0.97,1.48,-0.61,-0.451,-1.2 (inactive)
CC(c1ccccc1)C(O)C1C=CC2C(=O)N(Cc3ccccc3)C(=O)C2N1n1cnnc1 (stereo not given),0.509,0.914,0.146,0.654,0.374,0.408,-1.27,-0.133,0.532,1.52 (inactive)
CC1CC/C=C\[C@H]2OC34C=CCN(c5ccc6ccccc6c5)C(=O)[C@H]3N(CCCCCO)C(=O)[C@@H]4C2C(=O)O1 (stereo not given in full),-0.946,-0.824,-0.673,-2.2,-1.02,-1.65,0.987,-0.994,-0.0369,-0.391 (inactive)
Cc1ccc(S[C@]2(C(=O)NCc3ccccc3)CC(=O)N(Cc3cc(C(F)(F)F)cc(C(F)(F)F)c3)[C@@H]2c2ccc(CO)cc2)cc1,-0.0768,-0.469,-0.187,-1.25,0.401,-0.568,-0.0446,-0.0758,-1.01,-0.372 (inactive)
CCCC[C@H]1OB(O)C[C@H]2C1=C(COc1ccccc1)C[C@H]1C(=O)N(Cc3ccccc3)C(=O)[C@H]12,0.755,0.692,0.314,0.817,0.512,0.291,0.742,0.872,0.571,0.258 (inactive)
CC(C)C(CO)N1C(=O)[C@@H]2[C@H]3C(=O)OCC=C[C@H]3OC23C=CCN(c2ccc4ccccc4c2)C(=O)[C@@H]13 (stereo not given in full),-0.151,-1.29,-0.493,-0.581,-0.851,-1.18,0.742,-0.842,-0.328,-0.194 (inactive)
NC(=O)NCC#Cc1ccc2c(c1)[C@]1(C(=O)N2)[C@H](C(=O)NC[C@H](O)c2ccccc2)[C@H]2C(=O)O[C@H](c3ccccc3)[C@H](c3ccccc3)N2[C@@H]1c1ccccc1OCCO,0.441,1.18,0.32,0.946,1.05,0.54,-1.17,0.28,0.25,0.649 (inactive)
CCCC[C@H]1OB(O)C[C@H]2C1=C(C)Cn1c(=O)n(-c3ccccc3)c(=O)n12,0.247,0.299,-0.144,-0.0265,0.415,0.321,-0.281,0.493,0.0939,0.169 (inactive)
O=C(NCC(O)CO)[C@@]1(Cc2ccccc2)COC(c2ccc(OCCCO)cc2)=N1 (stereo not given in full),0.0139,0.0528,0.216,0.531,-0.453,0.0393,-0.165,-0.743,0.488,0.37 (inactive)
CCCCCN1CC=CC23O[C@@H]4C=CCCOC(=O)C4[C@H]2C(=O)N(CCCO)[C@@H]3C1=O (stereo not given in full),0.199,-0.388,-0.572,-0.677,-0.182,-0.311,-0.891,-0.364,0.0083,0.126 (inactive)
COc1ccc(C(=O)Nc2cccc(CN3C(=O)[C@@]4(O[C@@H](CC(=O)N5Cc6ccccc6C[C@H]5CO)[C@H]([Si](C)(C)c5ccc(OC)cc5)[C@H]4C)c4ccccc43)c2)cc1,1.37,0.86,0.469,0.622,1.13,1.25,0.68,1.57,0.29,-1.52 (inactive)
